Bioassay records as filed in PubChem.
Dicer inh = inhibitors of human Dicer processing of pre-microRNA; cat-ELCCA pre-miR-21 Dicer processing, chemiluminescence; hits give high values; AID 1347074; z-score at 25 µM; 6% of 47,000 active; in the data active means z-score above about 3, passing the limit was not always enough;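 further: higher signal means more uncleaved substrate so more Dicer inhibition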
A number is an active result; n = inactive. The sample as a whole holds a higher share of hits than the screen did.

SMILES	Dicer inh
CCCC(C(=O)O)N1C(=O)NC2NC(=O)NC21 (stereo not given)	3.4
CCOC(=O)C1=C(C)Nc2nnnn2C1c1ccccn1 (stereo not given)	n
CC(C)(O)C#Cc1ccc(C(=O)N2CCN(Cc3ccc4c(c3)OCO4)CC2)cc1	n
Cn1nc(OS(=O)(=O)c2ccc(Cl)cc2Cl)cc1C(F)(F)F	n
COC(=O)c1sc(N2CCOCC2)c(C#N)c1N	n
Nc1ncnc2c1ncn2CCc1ccccc1	n
COc1ccc(/C=C/c2nn3c(Cc4ccc(OC)cc4)nnc3s2)cc1	4.66
CCOC(=O)c1c(NC(=O)CC)sc2c1CCC(Sc1ccccc1)C2=O (stereo not given)	n
CN(Cc1ccccc1)C(=O)c1ccc([N+](=O)[O-])o1	3
O=[N+]([O-])c1ccc2c3c(ccc(Br)c13)CC2	3.34
O=C(c1cnc2cc(-c3ccc(Cl)cc3)nn2c1)c1ccccc1O	n
COC(=O)c1ccccc1Sc1c(-c2ccccc2)nc2ccccn12	n
Cc1nc2ccccn2c1-c1csc(Nc2ccc(Cl)cc2)n1	7.1
CN1c2ccccc2C(=O)/C(=N\Nc2cc(C(F)(F)F)cc(C(F)(F)F)c2)S1(=O)=O	n
Cc1ccc(N2CC(O)=C(c3nc4ccccc4s3)C2=N)cc1	n
Cc1ccc(C(=O)Cn2c3ccccc3n3nc(C)c(=O)nc23)cc1	n
COc1ccc(C2CC(=O)C3=C(C2)NC(C)=C(C(=O)OC(C)C)C3c2cccc(C)c2)cc1OC (stereo not given)	n
CCOC(=O)c1cnn(-c2nc(-c3ccc(C#N)cc3)cs2)c1C(F)(F)F	n
Cc1c(CN2CCC(C(=O)c3ccc(F)cc3)CC2)sc2ccccc12	n
Cc1oc2c(F)c(F)c(F)c(F)c2c1C(=O)Oc1cccc(C(F)(F)F)c1	n
CN(Cc1ccccc1)c1nc2c(c(=O)n(C)c(=O)n2C)n1Cc1ccccc1Cl	n
O=c1ccn(-c2ccc(Cl)cc2)nc1-c1ccnc(-c2ccc(Cl)cc2)n1	n
COc1cc(C2SCc3cc(C)c(C)cc3CS2)ccc1O	n
O=S(=O)(c1ccc(NC(=S)N/N=C/c2ccccn2)cc1)N1CCCCC1	4.2
O=C1c2cc3ccccc3cc2C(=O)C1c1ccccc1	4
SMILES	Dicer inh
Oc1ccccc1C1=NN2C(C1)c1cc(Cl)ccc1OC2c1ccsc1 (stereo not given)	12
COc1cc(C2Nc3cccc4cccc(c34)N2)ccc1OCc1ccccc1	n
Cc1cc(C)c2c(n1)sc1c(=O)oc(C)nc12	4.9
Cc1cc(Br)ccc1NCN1C(=O)c2ccccc2C1=O	n
COc1ccc(OC)c(C2C(C#N)=C(C)NC3=C2C(=O)CC(c2ccccc2)C3)c1 (stereo not given)	n
CCCCOCC1CC2(CC(C)(c3csc(N)n3)OC2=O)C(=O)O1 (stereo not given)	n
Cc1cc(C)n(CCS(=O)(=O)c2ccc(Cl)cc2)n1	n
CC1Cc2cc(/C(O)=C3/C(=O)C(=O)N(CC4CCCO4)C34C(=O)N(C)c3ccccc34)ccc2O1 (stereo not given)	n
FC(F)(F)c1nnc(Nc2cccnc2)s1	n
Cn1c(SCc2nc(-c3ccccc3)no2)nnc1-c1ccco1	n
Cc1cc(C)cc(N2C(=O)CC(Nc3ccc(N4CCOCC4)cc3)C2=O)c1 (stereo not given)	n
CCOc1cc([N+](=O)[O-])c(OCC)cc1N1CCOCC1	n
CCN(CC)CCn1c(NCc2cc(OC)ccc2OC)nc2ccccc21	n
COc1cc(C2CC(=O)Nc3nc(N)[nH]c(=O)c32)ccc1OCc1ccc(C)cc1 (stereo not given)	n
CC1CC(N(C(=O)c2cccs2)c2ccccc2)c2ccccc2N1C(=O)c1ccco1 (stereo not given)	n
COC(=O)C(C(C(=O)OC)N1CCOCC1)N1CCOCC1 (stereo not given)	n
Cn1c(=O)c(I)c(O)c2ccccc21	5.3
CC(C)NS(=O)(=O)c1ccc(Cl)cc1I	n
C=CCn1c(N)cc(=O)nc1SCC(=O)Nc1ccccc1	n
CCCNC(=O)Nc1n[nH]c(Nc2ccc(Cl)cc2)n1	n
Cc1ccc2c(N)c(C(=O)c3ccc(-c4ccccc4)cc3)sc2n1	3.2
CSc1nc2c(c(=O)n1C)C1(CCCCC1)Cc1ccccc1-2	n
CC(C)(C)OC(=O)NC(COCc1ccccc1)C(=O)NCc1ccccc1 (stereo not given)	n
O=C1c2oc3ccc(Br)cc3c(=O)c2C(c2cccc(O)c2)N1Cc1ccccc1 (stereo not given)	n
CCOC(=O)c1nnn(-c2nonc2N)c1CN(CC)c1ccccc1	5.1
SMILES	Dicer inh
Cc1ccc(O)c(C2=NN3C(C2)c2cc(Cl)ccc2OC3c2cccnc2)c1 (stereo not given)	n
Cc1c2c(=O)n(-c3nc4ccccc4s3)nc-2cc(O)n1CCc1cnc[nH]1	3.6
O=C(On1c(-c2ccccc2)nc2ccccc2c1=O)c1ccccc1Cl	n
Cc1oc2ccc(NS(=O)(=O)c3ccc(Cl)cc3)cc2c1C(=O)OC(C)C	n
Cc1cccc([N+](=O)[O-])c1-c1c(C)cccc1[N+](=O)[O-]	n
S=c1[nH]nc(Nc2cccc(Cl)c2Cl)s1	n
CCOc1ccc(S(=O)(=O)Nc2ccc3oc(C)c(C(=O)OCCOC)c3c2)cc1	n
CCCOC(=O)Nc1sc2c(c1C(=O)OCC)CCCC2	n
Cc1c2c(=O)n(-c3nc4ccccc4s3)nc-2cc(O)n1CCc1c[nH]c2ccccc12	n
CC1(C)CC(=O)C=C(Nc2ccc(F)cc2)C1	n
COC(=O)c1ccsc1NC(=O)CN1c2cccc3cccc(c23)S1(=O)=O	n
CC(=O)OC1CCN(c2cc(C(F)(F)F)nc3cc(Cl)cc(Cl)c23)CC1	n
CC(C)S(=O)(=O)c1csc(C(=O)N/N=C/c2ccccc2)c1-n1cccc1	n
COC(=O)Cn1nnc2sc3c(c2c1=O)CCCC3	n
CC1=C(C(=O)Nc2ccc(F)cc2)SCCO1	n
COc1c(Cl)cccc1-c1cn2ccccc2n1	n
Cc1ccc2oc(-c3ccc(N)cc3)nc2c1	n
COc1ccc(OC)c(C2Nc3ccc(C)cc3-c3cc(C)nn32)c1 (stereo not given)	n
Clc1ccc(-c2noc(C3CCc4ccccc4O3)n2)cc1 (stereo not given)	n
CCN1CCN(Cc2c(O)ccc3c(=O)c(-c4ccc(Cl)cc4)c(C(F)(F)F)oc23)CC1	n
CNC(=O)n1cc(C)c(-c2ccccc2)n1	n
O=C(Nc1ccccc1)c1cc2ccccc2o1	n
COC(=O)c1ccc(N2C(=O)CC(N3CCN(C)CC3)C2=O)cc1 (stereo not given)	n
O=c1[nH]c2ccc([N+](=O)[O-])cc2nc1/C=C(\O)c1ccccc1	24
O=C(/C=C(\CC(=O)c1ccc(F)cc1)c1ccccc1)c1ccc(F)cc1	n
SMILES	Dicer inh
Cc1cc(Cl)ccc1NCN1C(=O)CCC1=O	5.24
Cc1ccc(OCCSc2nc3ccccc3o2)cc1	n
COc1ccc(/C(O)=C2\C(=O)C(=O)N(Cc3ccncc3)C2c2cccc(Oc3ccccc3)c2)cc1 (stereo not given)	n
Cc1ccc2c(c1)C(=NCCCN=C1C(=O)Nc3ccc(C)cc31)C(=O)N2	n
Cn1c(=O)c2c(-c3ccc(F)cc3)cc(-c3cccc(F)c3)nc2n(C)c1=O	n
Cc1ccc(C(=O)N2CCN(C(=O)CSc3nnc(N)s3)C2)cc1	n
CC(C)NC(=O)Nc1n[nH]c(Nc2ccc(Cl)cc2)n1	12
Cc1cc(C)nc(Nc2n[nH]c(Cc3ccccc3)n2)n1	n
